Experimental data taken from PubChem BioAssay.
The source made the active and inactive calls.

Legend:
[1] = system: PRMT1 (protein arginine N-methyltransferase 1); experiment: PRMT1 binders on small-molecule microarrays, primary screen, biochemical, small-molecule microarray, 635 nm fluorescence (AID 1088); settings: small-molecule microarray binding, higher = more signal;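 further: binding of Prmt1 protein to compounds spotted on small-molecule microarray slides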
[2] = yeast growth modulation, basal conditions, primary screen, YJM789 clinical isolate, OD600, 24 h (AID 1089);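 further: growth of clinical yeast isolate S. cerevisiae YJM 789 seeded 1000 cells per well; test concentration not given here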; settings: S. cerevisiae YJM789 growth, higher = more signal, called active from +8 up or from −8 down
[3] = fission yeast growth modulation, primary screen, strain 972, OD600, 24 h, no modulator (AID 1090);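 further: basal condition with compound alone and no growth modifier present; test concentration not given here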; settings: S. pombe 972 growth, higher = more signal, called active from +8 up or from −8 down
[4] = S. cerevisiae growth modulation with rapamycin, primary screen, strain BY4716, OD600, 96 h (AID 1091); settings: higher = more signal, called active from +8 up or from −8 down; further: test concentration not given here
[5] = biological target: Torsin-1A-interacting protein 2 (Homo sapiens) (UniProt Q8NFQ8); experiment: LULL1 binders on small-molecule microarray, primary screen, cell lysate, human LULL1 lysate, 635/667 nm fluorescence (AID 1092); settings: hLULL1 lysate binding, 635 nm fluorescence, higher = more signal;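 further: probe is lysate of COS7 cells overexpressing human LULL1; score merges per-feature 667 nm fluorescence with signal-to-noise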
[6] = E. coli growth modulation, two-sided OD650, primary screen, E. coli filamentation project, strain DRC41, 24 h (AID 1093); settings: OD650, 24 h, higher = more signal, called active from +8 up or from −8 down;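 further: MC1000 strain lacking acrAB efflux and sulA so SOS filamentation is blocked; test concentration not given here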
[7] = small-molecule microarray binders of probe aLefty2, primary screen, biochemical, biotinylated probe, 635/667 nm fluorescence (AID 1094); settings: higher = more signal;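 further: score merges spot fluorescence near 667 nm with spot signal-to-noise ratio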
[8] = system: Noggin (protein binding on small-molecule microarray); experiment: Noggin binders on small-molecule microarray, primary screen, biochemical, 635/667 nm fluorescence (AID 1095); settings: 635 nm fluorescence, higher = more signal;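 further: score merges 667 nm feature fluorescence with signal to noise over triplicate slides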
[9] = biological target: Neurogenic locus notch homolog protein 3 (Homo sapiens) (UniProt Q9UM47); experiment: NOTCH3 binders on small-molecule microarray, primary screen, biochemical, 635/667 nm fluorescence (AID 1096); settings: NOTCH3 binding, 635 nm fluorescence, higher = more signal
[10] = small-molecule microarray binders of probe aEGFR, primary screen, biochemical, biotinylated probe, 635/667 nm fluorescence (AID 1097); settings: higher = more signal;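 further: probe is a biotinylated anti-EGFR antibody binding compounds printed on slides; score combines fluorescence near 667 nm and signal to noise of each spot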
[11] = system: Plasmodium falciparum Sir2 (PF13_0152, Sir2A); experiment: pfSir2 binders on small-molecule microarrays, primary screen, biochemical, small-molecule microarray, 635 nm fluorescence (AID 1098); settings: small-molecule microarray binding, fluorescence 635 nm; higher = more signal;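 further: score merges spot fluorescence intensity with its signal-to-noise ratio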
[12] = small-molecule microarray binders of probe aDKK1, primary screen, biochemical, biotinylated probe, 635/667 nm fluorescence (AID 1099); settings: higher = more signal;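 further: score merges 667nm spot fluorescence with signal to noise across triplicate slides; reference of the scale not given here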
[13] = small-molecule microarray binders of probe aCHRDL2, primary screen, biochemical, biotinylated probe, 635/667 nm fluorescence (AID 1100); settings: higher = more signal
[14] = splicing luciferase reporter signal modulators, primary screen, spliceosome inhibition project, cell-based, HEK293, splice +/- reporter (AID 1101); settings: luminescence, 24 h, higher = more signal, called active from +8 up or from −8 down;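 further: HEK293 cells carrying a splicing-competent luciferase reporter gene; test concentration not given here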
[15] = biological target: Fibroblast growth factor 10 (Homo sapiens) (UniProt O15520); experiment: FGF10 binders on small-molecule microarrays, primary screen, biochemical, small-molecule microarray, 635 nm fluorescence (AID 1102); settings: FGF10 binding, fluorescence 635 nm, higher = more signal
[16] = system: glycogen synthase kinase-3 (GSK3A per assay name; protocol says GSK3B); experiment: GSK3 binders on small-molecule microarrays, primary screen, biochemical, small-molecule microarray, 635 nm fluorescence, GSK3A (AID 1103); settings: small-molecule microarray binding, fluorescence 635 nm; higher = more signal; further: the record names both GSK3A and GSK3B
[17] = biological target: Epidermal growth factor receptor (Homo sapiens) (UniProt P00533); experiment: EGFR binders on small-molecule microarrays, primary screen, biochemical, small-molecule microarray, 635 nm fluorescence (AID 1104); settings: EGFR binding, higher = more signal;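 further: score merges 667 nm emission intensity with spot signal to noise over triplicate slides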
[18] = biological target: Follistatin-related protein 3 (Homo sapiens) (UniProt O95633); experiment: FSTL3 binders on small-molecule microarrays, primary screen, biochemical, small-molecule microarray, 635 nm fluorescence (AID 1105); settings: FSTL3 binding, higher = more signal;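 further: score merges emission near 667 nm and signal to noise per printed spot across three slides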
[19] = biological target: Dickkopf-related protein 1 (Homo sapiens) (UniProt O94907); experiment: DKK1 binders on small-molecule microarrays, primary screen, biochemical, small-molecule microarray, 635 nm fluorescence scan (AID 1106); settings: DKK1 binding, higher = more signal;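 further: score merges emission near 667 nm with signal to noise over three replicate slides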
[20] = system: Inhibin beta A chain (activin A); experiment: INHBA (activin A) binders on microarrays, primary screen, biochemical, small-molecule microarray, 635 nm fluorescence scan (AID 1107); settings: small-molecule microarray binding, higher = more signal;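 further: mouse activin A protein probed at 4.33 µg/mL on printed slides; score merges bound-protein fluorescence near 667 nm with spot signal-to-noise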

Epidermal growth factor receptor (Homo sapiens), sequence (P00533 whole entry, looked up): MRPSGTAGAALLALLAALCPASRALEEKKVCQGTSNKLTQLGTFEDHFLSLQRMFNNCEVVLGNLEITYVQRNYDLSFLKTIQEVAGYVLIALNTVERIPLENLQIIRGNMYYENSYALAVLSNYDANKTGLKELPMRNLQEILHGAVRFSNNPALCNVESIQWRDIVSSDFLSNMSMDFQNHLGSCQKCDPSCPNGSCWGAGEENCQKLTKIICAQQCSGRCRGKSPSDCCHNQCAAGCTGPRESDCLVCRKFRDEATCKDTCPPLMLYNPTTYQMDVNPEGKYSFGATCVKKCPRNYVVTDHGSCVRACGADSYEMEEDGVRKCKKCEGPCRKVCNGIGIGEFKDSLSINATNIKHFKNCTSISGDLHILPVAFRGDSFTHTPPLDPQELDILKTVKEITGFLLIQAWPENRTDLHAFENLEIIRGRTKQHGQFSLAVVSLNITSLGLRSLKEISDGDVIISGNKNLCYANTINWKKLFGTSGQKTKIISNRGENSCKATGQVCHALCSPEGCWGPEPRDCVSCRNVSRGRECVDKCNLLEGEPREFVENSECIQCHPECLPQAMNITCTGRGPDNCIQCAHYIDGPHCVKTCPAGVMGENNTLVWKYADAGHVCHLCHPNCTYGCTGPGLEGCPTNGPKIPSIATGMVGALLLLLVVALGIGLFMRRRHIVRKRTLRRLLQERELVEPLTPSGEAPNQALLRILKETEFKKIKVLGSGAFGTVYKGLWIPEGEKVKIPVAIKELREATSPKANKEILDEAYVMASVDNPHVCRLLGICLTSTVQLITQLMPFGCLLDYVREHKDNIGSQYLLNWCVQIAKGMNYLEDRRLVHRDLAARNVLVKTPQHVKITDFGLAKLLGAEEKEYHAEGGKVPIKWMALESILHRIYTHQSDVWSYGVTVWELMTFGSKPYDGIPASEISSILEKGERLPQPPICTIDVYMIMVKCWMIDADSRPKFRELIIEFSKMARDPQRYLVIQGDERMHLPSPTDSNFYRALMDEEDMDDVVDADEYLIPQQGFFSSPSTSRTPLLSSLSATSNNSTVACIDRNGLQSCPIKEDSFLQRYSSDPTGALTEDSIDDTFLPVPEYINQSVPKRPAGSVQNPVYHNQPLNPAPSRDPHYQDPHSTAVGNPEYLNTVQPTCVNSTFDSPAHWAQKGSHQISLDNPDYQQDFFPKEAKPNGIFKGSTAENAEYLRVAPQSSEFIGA
Dickkopf-related protein 1 (Homo sapiens), sequence (O94907 whole entry, looked up): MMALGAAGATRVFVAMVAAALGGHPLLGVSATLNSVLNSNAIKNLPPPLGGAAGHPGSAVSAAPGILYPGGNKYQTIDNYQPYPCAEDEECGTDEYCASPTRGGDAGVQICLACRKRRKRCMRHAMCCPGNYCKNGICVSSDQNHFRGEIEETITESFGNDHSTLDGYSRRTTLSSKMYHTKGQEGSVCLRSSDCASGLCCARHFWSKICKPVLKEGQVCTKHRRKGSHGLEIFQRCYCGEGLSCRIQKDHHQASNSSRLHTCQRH
Follistatin-related protein 3 (Homo sapiens), sequence (O95633 whole entry, looked up): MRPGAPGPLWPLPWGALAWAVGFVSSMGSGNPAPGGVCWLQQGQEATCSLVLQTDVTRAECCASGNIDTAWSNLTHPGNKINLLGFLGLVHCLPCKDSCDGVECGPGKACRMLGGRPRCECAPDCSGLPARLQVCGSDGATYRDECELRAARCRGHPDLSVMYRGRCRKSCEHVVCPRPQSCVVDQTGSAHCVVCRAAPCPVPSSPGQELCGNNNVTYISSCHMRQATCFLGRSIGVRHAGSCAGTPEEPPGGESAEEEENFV
Neurogenic locus notch homolog protein 3 (Homo sapiens), sequence (Q9UM47 whole entry, looked up): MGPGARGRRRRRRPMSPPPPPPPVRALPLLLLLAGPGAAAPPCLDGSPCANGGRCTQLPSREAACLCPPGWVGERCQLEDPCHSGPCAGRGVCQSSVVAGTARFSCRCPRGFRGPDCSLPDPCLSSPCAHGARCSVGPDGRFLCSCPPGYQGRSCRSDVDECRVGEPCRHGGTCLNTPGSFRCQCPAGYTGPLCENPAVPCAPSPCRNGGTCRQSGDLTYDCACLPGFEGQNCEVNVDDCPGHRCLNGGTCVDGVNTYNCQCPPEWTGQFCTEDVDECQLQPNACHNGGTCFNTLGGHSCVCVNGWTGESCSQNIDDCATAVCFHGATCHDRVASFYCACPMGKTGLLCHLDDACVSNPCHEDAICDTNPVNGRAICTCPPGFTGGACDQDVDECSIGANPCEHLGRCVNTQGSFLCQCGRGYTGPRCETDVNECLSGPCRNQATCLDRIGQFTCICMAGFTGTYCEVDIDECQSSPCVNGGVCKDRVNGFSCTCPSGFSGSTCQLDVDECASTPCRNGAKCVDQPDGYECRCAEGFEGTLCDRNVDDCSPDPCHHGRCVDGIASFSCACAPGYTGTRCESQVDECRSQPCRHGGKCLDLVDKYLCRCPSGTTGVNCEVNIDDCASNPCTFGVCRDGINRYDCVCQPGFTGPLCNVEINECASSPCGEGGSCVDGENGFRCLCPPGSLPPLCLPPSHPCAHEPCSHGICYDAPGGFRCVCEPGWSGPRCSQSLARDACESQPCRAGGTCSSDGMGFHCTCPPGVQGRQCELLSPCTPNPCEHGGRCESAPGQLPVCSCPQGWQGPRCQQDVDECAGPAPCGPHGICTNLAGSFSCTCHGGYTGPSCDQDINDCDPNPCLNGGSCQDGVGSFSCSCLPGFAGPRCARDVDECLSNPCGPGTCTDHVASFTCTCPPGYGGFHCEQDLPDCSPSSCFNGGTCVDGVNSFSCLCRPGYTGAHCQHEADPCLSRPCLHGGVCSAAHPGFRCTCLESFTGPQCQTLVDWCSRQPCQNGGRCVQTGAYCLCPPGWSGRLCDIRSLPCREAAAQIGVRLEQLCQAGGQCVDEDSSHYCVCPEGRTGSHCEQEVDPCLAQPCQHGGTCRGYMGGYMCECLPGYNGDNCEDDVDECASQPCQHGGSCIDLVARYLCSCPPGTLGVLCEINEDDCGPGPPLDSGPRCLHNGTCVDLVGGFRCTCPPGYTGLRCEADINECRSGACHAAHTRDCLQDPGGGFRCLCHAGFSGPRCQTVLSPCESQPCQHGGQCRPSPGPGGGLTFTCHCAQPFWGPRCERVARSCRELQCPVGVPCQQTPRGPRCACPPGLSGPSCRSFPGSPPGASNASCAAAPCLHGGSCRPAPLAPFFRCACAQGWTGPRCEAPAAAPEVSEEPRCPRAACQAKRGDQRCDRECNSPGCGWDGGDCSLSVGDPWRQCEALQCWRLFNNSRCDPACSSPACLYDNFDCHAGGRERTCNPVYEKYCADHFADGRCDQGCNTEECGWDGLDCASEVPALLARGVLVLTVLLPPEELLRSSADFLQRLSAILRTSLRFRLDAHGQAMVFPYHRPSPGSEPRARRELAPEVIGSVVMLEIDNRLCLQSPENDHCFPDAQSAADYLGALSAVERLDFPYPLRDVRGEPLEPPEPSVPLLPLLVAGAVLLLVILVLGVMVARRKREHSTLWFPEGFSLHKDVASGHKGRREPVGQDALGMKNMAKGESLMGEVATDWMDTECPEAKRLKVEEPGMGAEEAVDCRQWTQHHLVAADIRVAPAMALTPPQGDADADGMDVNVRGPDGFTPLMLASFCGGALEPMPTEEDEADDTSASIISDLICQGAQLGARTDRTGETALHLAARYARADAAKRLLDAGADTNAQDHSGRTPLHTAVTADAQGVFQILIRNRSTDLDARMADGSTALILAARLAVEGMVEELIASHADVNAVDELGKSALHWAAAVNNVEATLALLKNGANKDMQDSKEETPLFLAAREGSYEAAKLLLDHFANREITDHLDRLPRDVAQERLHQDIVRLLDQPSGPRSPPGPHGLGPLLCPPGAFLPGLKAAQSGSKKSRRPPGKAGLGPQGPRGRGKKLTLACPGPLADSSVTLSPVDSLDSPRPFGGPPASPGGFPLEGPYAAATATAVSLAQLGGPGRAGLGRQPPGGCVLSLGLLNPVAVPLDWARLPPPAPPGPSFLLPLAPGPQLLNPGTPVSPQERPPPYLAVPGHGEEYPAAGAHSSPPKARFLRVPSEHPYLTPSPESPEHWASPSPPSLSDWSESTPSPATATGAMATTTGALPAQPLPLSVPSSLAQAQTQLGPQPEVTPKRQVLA
Torsin-1A-interacting protein 2 (Homo sapiens), sequence (Q8NFQ8 whole entry, looked up): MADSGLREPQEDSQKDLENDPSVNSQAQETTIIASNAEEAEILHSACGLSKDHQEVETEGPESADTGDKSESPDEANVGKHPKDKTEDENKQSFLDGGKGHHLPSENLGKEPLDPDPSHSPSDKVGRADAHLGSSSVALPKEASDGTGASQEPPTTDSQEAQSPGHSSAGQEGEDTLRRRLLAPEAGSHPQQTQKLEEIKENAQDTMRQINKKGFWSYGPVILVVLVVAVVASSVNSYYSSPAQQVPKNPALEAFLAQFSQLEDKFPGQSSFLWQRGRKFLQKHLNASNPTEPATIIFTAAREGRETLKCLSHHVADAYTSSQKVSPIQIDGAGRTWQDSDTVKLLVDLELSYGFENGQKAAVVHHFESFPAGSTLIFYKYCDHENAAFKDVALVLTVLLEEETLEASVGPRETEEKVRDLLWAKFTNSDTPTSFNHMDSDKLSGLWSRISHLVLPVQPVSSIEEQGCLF
Fibroblast growth factor 10 (Homo sapiens), sequence (O15520 whole entry, looked up): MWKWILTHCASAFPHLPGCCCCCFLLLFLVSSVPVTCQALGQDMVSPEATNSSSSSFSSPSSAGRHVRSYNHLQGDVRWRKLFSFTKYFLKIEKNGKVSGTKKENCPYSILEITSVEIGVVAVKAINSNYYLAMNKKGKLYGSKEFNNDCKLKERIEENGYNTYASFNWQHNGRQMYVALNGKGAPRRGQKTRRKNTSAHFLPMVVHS

Compound: COCCOC(=O)N1C(=O)[C@@]2(c3cc(C#CCCO)ccc31)[C@H](c1ccccc1OCCO)N1[C@H](c3ccccc3)[C@H](c3ccccc3)OC(=O)[C@H]1[C@@H]2C(N)=O
- composite z-score [1]: 1.55
- z-score [2]: 1.48 (inactive)
- z-score [3]: 0.142 (inactive)
- z-score [4]: 2.99 (inactive)
- composite z-score [5]: 3.08
- z-score [6]: 2.16 (inactive)
- composite z-score [7]: -0.123
- composite z-score [8]: 1.6
- composite z-score [9]: 1.11
- composite z-score [10]: 0.0111
- composite z-score [11]: 1.3
- composite z-score [12]: -0.154
- composite z-score [13]: 0.0318
- z-score [14]: -1.51 (inactive)
- composite z-score [15]: 1.19
- composite z-score [16]: 1.21
- composite z-score [17]: 0.312
- composite z-score [18]: 1.05
- composite z-score [19]: 0.433
- composite z-score [20]: -0.0938

Compound: COC(=O)[C@]1(Cc2ccccc2)N=C(c2ccc(OCCCO)cc2)O[C@@H]1c1ccccc1CN=[N+]=[N-]
- composite z-score [1]: 1.56
- z-score [2]: 0.738 (inactive)
- z-score [3]: 0.237 (inactive)
- z-score [4]: 34.8 (active)
- composite z-score [5]: 2.34
- z-score [6]: -0.156 (inactive)
- composite z-score [7]: 0.0647
- composite z-score [8]: 0.615
- composite z-score [9]: 0.399
- composite z-score [10]: -0.0967
- composite z-score [11]: 0.965
- composite z-score [12]: 0.266
- composite z-score [13]: 0.98
- z-score [14]: 1.76 (inactive)
- composite z-score [15]: 0.506
- composite z-score [16]: 0.509
- composite z-score [17]: -0.296
- composite z-score [18]: 0.175
- composite z-score [19]: -0.0456
- composite z-score [20]: 0.702

Compound: COc1cc(CO)cc(I)c1O[C@H]1C=C(C(=O)NCCO)C[C@@H](NC2CCCCCC2)[C@@H]1O
- composite z-score [1]: 1.53
- z-score [2]: 0.543 (inactive)
- z-score [3]: -8.18 (active)
- z-score [4]: -0.397 (inactive)
- composite z-score [5]: 1.86
- z-score [6]: 1.37 (inactive)
- composite z-score [7]: -0.166
- composite z-score [8]: 1.22
- composite z-score [9]: 1.01
- composite z-score [10]: -0.0564
- composite z-score [11]: 0.515
- composite z-score [12]: -0.168
- composite z-score [13]: -0.675
- z-score [14]: -0.51 (inactive)
- composite z-score [15]: 1.38
- composite z-score [16]: 1.16
- composite z-score [17]: 0.44
- composite z-score [18]: 1.29
- composite z-score [19]: 0.772
- composite z-score [20]: 0.0403

Compound: C=C(CCCC)/C(=C/C[C@@H](OC(C)=O)c1ccc(CO)o1)c1cnc2ccccc2c1
- composite z-score [1]: 1.54
- z-score [2]: 1.5 (inactive)
- z-score [3]: -0.57 (inactive)
- z-score [4]: 0.824 (inactive)
- composite z-score [5]: 1.92
- z-score [6]: 0.688 (inactive)
- composite z-score [7]: -0.11
- composite z-score [8]: 1.57
- composite z-score [9]: 1.11
- composite z-score [10]: -0.0007
- composite z-score [11]: 1.08
- composite z-score [12]: -0.282
- composite z-score [13]: -0.428
- z-score [14]: 0.179 (inactive)
- composite z-score [15]: 1.46
- composite z-score [16]: 1.3
- composite z-score [17]: 0.533
- composite z-score [18]: 1.4
- composite z-score [19]: 0.768
- composite z-score [20]: 1.05

Compound: C=C(C)[C@@H]1CC=C(C(O)C2C=CC3C(=O)N(C)C(=O)C3N2Nc2ccc([N+](=O)[O-])cc2[N+](=O)[O-])CC1 (stereo not given in full)
- composite z-score [1]: 1.32
- z-score [2]: 0.513 (inactive)
- z-score [3]: 1.79 (inactive)
- z-score [4]: 0.966 (inactive)
- composite z-score [5]: 3.52
- z-score [6]: -0.476 (inactive)
- composite z-score [7]: 0.519
- composite z-score [8]: 0.263
- composite z-score [9]: 1.07
- composite z-score [10]: 0.358
- composite z-score [11]: 0.626
- composite z-score [12]: 0.989
- composite z-score [13]: 1.05
- z-score [14]: 1.86 (inactive)
- composite z-score [15]: 0.85
- composite z-score [16]: 1.28
- composite z-score [17]: 0.963
- composite z-score [18]: 1.04
- composite z-score [19]: 0.0615
- composite z-score [20]: 1.35

Compound: COc1cc(CO)cc(I)c1O[C@H]1C=C(C(=O)NCCO)C[C@@H]2O[C@H]12
- composite z-score [1]: 1.56
- z-score [2]: 0.111 (inactive)
- z-score [3]: -6.47 (inactive)
- z-score [4]: -1.42 (inactive)
- composite z-score [5]: 2.63
- z-score [6]: -0.0097 (inactive)
- composite z-score [7]: 0.17
- composite z-score [8]: 2.32
- composite z-score [9]: 1.07
- composite z-score [10]: 0.0018
- composite z-score [11]: 0.6
- composite z-score [12]: 0.298
- composite z-score [13]: 0.0558
- z-score [14]: 1 (inactive)
- composite z-score [15]: 1.77
- composite z-score [16]: 1.33
- composite z-score [17]: 0.989
- composite z-score [18]: 1.45
- composite z-score [19]: 1.34
- composite z-score [20]: 0.643

Compound: O=C(NCc1ccc(F)cc1)[C@H]1C[C@H]2C(=O)N3CCC[C@H]3C(=O)N2[C@H]1c1ccc(O)cc1
- composite z-score [1]: 0.0679
- z-score [2]: -1.04 (inactive)
- z-score [3]: -1.47 (inactive)
- z-score [4]: 0.164 (inactive)
- composite z-score [5]: -0.296
- z-score [6]: 2.41 (inactive)
- composite z-score [7]: -0.0963
- composite z-score [8]: -0.139
- composite z-score [9]: -0.484
- composite z-score [10]: -0.169
- composite z-score [11]: 0.605
- composite z-score [12]: -0.294
- composite z-score [13]: -0.292
- z-score [14]: -1.62 (inactive)
- composite z-score [15]: -0.0335
- composite z-score [16]: -0.73
- composite z-score [17]: 0.192
- composite z-score [18]: -0.423
- composite z-score [19]: 0.889
- composite z-score [20]: -0.964
